Source: PubChem BioAssay (National Center for Advancing Translational Sciences (NCATS))
SMN2 splice enh: increases expression of the SMN2 splice variant; HEK293 SMN2-luciferase splicing reporter, luminescence, 30-36 h; AID 1458; Potency, µM (doses to about 46.1 µM), actives largely listed as activators; 210,000 tested, 2.8% active; further: nearly all actives have a fitted effect of over 55% in size
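HEK293 cells carry an SMN2 […]–luciferase reporter in which exon 7 inclusion puts luciferase in frame. Cells were plated 10-12 h before compound addition, then incubated 30-36 h at 37C. ONE-Glo luminescence was read; sodium butyrate at 4.5 mM final served as control.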
Rab9 prom act: Rab9 promoter activation; Huh7 Rab9 promoter-luciferase reporter, luminescence, 24 h; Potency, µM (top dose mostly 9.22 µM), most hits filed as activators; 320,000 tested, 2.8% active; further: nearly all actives have a fitted effect of over 60% in size
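Luminescence from Amplite-detected luciferase (10 minutes, ambient) reports Rab9 promoter activation. Before that, stable Rab9-luciferase Huh7 cells (1500/well, reduced-serum OP-MEM I plus 10% FBS) were exposed to compound for 24 hours at 37C.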
ELG1 genotox: inducers of genotoxicity in HEK293T ELG1-luciferase cells. HEK293T ELG1-luciferase reporter, luminescence, 16 h. Potency, µM (series often up to 46 µM), most hits filed as activators. 330,000 tested, 1.3% active. AID 504466; further: nearly all actives have a fitted effect of over 60% in size
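Screening used a luciferase reporter fused to human ELG1 in HEK293T cells. Luminescence was read on a CCD plate imager after 16 hr exposure and 30 min ONE-Glo incubation.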
FLuc modulator: counter-screen for miR-21 project: firefly luciferase inhibitors or activators. AID 588342. purified FLuc, Km substrates, luminescence inhibition. 360,000 tested, 6.9% active. P08659. Potency, µM (highest dose often 57.5 µM), hits mostly inhibitors; further: nearly all actives have a fitted effect of over 55% in size
Target sequence (P08659 whole entry, looked up): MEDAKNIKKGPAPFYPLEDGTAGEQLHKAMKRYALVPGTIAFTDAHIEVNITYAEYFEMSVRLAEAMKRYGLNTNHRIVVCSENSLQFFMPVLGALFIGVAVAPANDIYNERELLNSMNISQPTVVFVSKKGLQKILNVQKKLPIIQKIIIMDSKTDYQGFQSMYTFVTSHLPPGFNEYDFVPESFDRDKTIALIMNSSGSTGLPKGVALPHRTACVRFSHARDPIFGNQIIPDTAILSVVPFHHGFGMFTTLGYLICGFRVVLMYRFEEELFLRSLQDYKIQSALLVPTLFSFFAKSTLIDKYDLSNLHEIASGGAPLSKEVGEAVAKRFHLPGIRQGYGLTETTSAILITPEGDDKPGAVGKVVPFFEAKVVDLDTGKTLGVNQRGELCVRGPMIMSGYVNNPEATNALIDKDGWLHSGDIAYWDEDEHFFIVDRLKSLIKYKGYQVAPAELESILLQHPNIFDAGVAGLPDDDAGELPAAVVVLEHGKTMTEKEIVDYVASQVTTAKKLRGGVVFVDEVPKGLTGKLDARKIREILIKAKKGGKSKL
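Biochemical qHTS of compounds, final roughly 60 µM downward over six points, against 10 nM purified firefly luciferase using Km concentrations of substrates (10 uM D-luciferin, 10 uM ATP) in Tris acetate pH 7.5 buffer; luminescence output.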
NPC1 promoter act: activators of NPC1 promoter | Huh7 NPC1 promoter luciferase reporter, 24 h | Potency, µM (highest dose often 9.22 µM), usual class: activators | 320,000 tested, 2.4% active; further: nearly all actives have a fitted effect of over 60% in size
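Stably transfected Huh7 (NPC1 promoter→luciferase), 1500 cells/well in Opti-MEM + 10% FBS, 2 h settle, then compound 24 h at 37 °C. Luminescence after 10 min with Amplite reagent.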
ELG1 repair inh: blocks ELG1-dependent DNA repair in HEK293T cells; HEK293T ELG1-luciferase reporter, luminescence, 16 h; DNA damage induced by 5-fluorouridine; 330,000 tested, 2.3% active; Potency, µM (titrated, usually from 46.1 µM), hits mostly inhibitors; further: nearly all actives have a fitted effect of over 55% in size
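HEK293T cells expressing luciferase-tagged ELG1 (2,000/well) received 5-Fluorouridine plus compound or DMSO for 16 hr at 37 °C. Luciferase was read by ONE-Glo luminescence after 30 min at room temperature.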
Each line names hits and unclear results; the compound was inactive in the other large screens. This is a sample that favours compounds with a hit; in the whole collection about 9.4% have one here. The call rests on the fitted dose curve; in most records, active means well fitted curve in the direction sought with a large enough effect; inconclusive means small, poorly fitted or top-dose-only effect, or another doubt; inactive means no such curve, though single readings can be large; an effect the other way counts as inactive or inconclusive.

O=C(c1cnccn1)N1CCC2(CC1)CCN(c1cccc(-c3ccccc3)c1)CC2	none (no result: Rab9 prom act, ELG1 genotox, FLuc modulator, NPC1 promoter act, ELG1 repair inh)
O=C(COC(=O)c1cccnc1Cl)c1ccc(F)cc1	FLuc modulator 3µM, ELG1 repair inh inconclusive
COc1ccc(CC(=O)n2nc(-c3ccc(Cl)cc3)nc2NCc2ccco2)cc1	SMN2 splice enh inconclusive, Rab9 prom act 3.16µM, NPC1 promoter act inconclusive, ELG1 repair inh inconclusive
CC(=O)n1nc(-c2ccc(Cl)cc2)nc1NCc1ccco1	Rab9 prom act 2.82µM, ELG1 genotox 20.6µM, NPC1 promoter act inconclusive, ELG1 repair inh inconclusive (no result: SMN2 splice enh)
Cc1nc2cc(NCc3ccccc3O)ccc2n1Cc1ccccc1	FLuc modulator 23.9µM, ELG1 repair inh inconclusive (no result: SMN2 splice enh)
CCCCn1c(SCc2nc3ccccc3s2)nc2ccccc2c1=O	none
CCCCN(CCCC)CCNC(=O)c1cc(=O)[nH]c2ccc(S(=O)(=O)N3CCCCCC3)cc12	none (no result: SMN2 splice enh, Rab9 prom act, ELG1 genotox, NPC1 promoter act, ELG1 repair inh)
CCN(CC(=O)Nc1ccc(NC(C)=O)cc1)C(=O)/C=C/c1cn(-c2ccccc2)nc1-c1ccc(C)cc1	ELG1 repair inh 8.2µM (no result: SMN2 splice enh)
COc1cc(C(=O)NCC(c2ccc3c(c2)OCO3)N2CCN(C)CC2)cc(OC)c1OC (centres undefined)	none (no result: SMN2 splice enh, Rab9 prom act, ELG1 genotox, NPC1 promoter act, ELG1 repair inh)
C/C(=C\C(=O)c1ccccc1)NCc1ccc(F)cc1	FLuc modulator 19µM, ELG1 repair inh inconclusive
O=C(CSc1nnc(SCc2cccc3ccccc23)s1)Nc1ccc(C(=O)O)cc1	FLuc modulator 8.49µM
Cc1ccc(N(C)C(=O)Cn2cnc3onc(-c4ccc(F)cc4)c3c2=O)cc1C	none (no result: SMN2 splice enh, Rab9 prom act, ELG1 genotox, NPC1 promoter act, ELG1 repair inh)
COc1cccc(C2=NN(C(C)=O)C(c3cn(-c4ccccc4)nc3-c3cccs3)C2)c1 (centres undefined)	none (no result: Rab9 prom act, ELG1 genotox, NPC1 promoter act, ELG1 repair inh)
CC1=C(c2ccc(C(C)C)cc2)S(=O)(=O)NC1=NCc1ccccc1C	none (no result: SMN2 splice enh, Rab9 prom act, ELG1 genotox, NPC1 promoter act, ELG1 repair inh)
C=CCOc1ccc2nc(NC(=O)OC)[nH]c2c1	SMN2 splice enh 11.2µM, ELG1 genotox 9.2µM, FLuc modulator inconclusive, ELG1 repair inh inconclusive
CCSc1nnc(NC(=O)/C=C/c2ccc3c(c2)OCO3)s1	FLuc modulator inconclusive
Cc1cccc(-c2cc3nc4c(c(NCc5ccco5)n3n2)CCCC4)c1	Rab9 prom act 3.16µM, FLuc modulator 10.7µM, NPC1 promoter act inconclusive, ELG1 repair inh inconclusive
O=C(CSc1nnc2ccccn12)Nc1ncc(Cl)cc1Cl	SMN2 splice enh inconclusive, Rab9 prom act inconclusive, ELG1 genotox 18µM, FLuc modulator inconclusive, ELG1 repair inh inconclusive
COc1ccccc1C(O)Cc1nc2ccccc2n1C (centres undefined)	Rab9 prom act inconclusive, ELG1 genotox inconclusive, FLuc modulator inconclusive, ELG1 repair inh inconclusive
O=C(Nc1ccc(Cl)cc1C(F)(F)F)C(Sc1cccc[n+]1[O-])c1ccccc1 (centres undefined)	SMN2 splice enh 5.6µM
CNC(=O)COC(=O)c1cc2c(s1)CCCC2	none
O=C(Nc1ccc(Cl)cc1)Nc1ccccc1Sc1ncc([N+](=O)[O-])s1	Rab9 prom act inconclusive, ELG1 genotox inconclusive, FLuc modulator 12µM, NPC1 promoter act inconclusive, ELG1 repair inh inconclusive (no result: SMN2 splice enh)
CCc1cc(=O)oc2cc(OC(=O)c3ccco3)ccc12	none (no result: SMN2 splice enh)
Clc1ccc(C2Nc3cccc4cccc(c34)N2)cc1	FLuc modulator 19µM, ELG1 repair inh inconclusive (no result: SMN2 splice enh)
Cc1cc2nc(-c3ccc(SCC(=O)NC(C)C)nc3)[nH]c2cc1C	SMN2 splice enh inconclusive, Rab9 prom act 3.16µM, FLuc modulator 2.13µM, NPC1 promoter act 2.82µM, ELG1 repair inh inconclusive
Cc1ccc(-c2nn(C)c(=O)c3ccccc23)cc1CNC(=O)c1ccccc1	ELG1 repair inh 16µM (no result: SMN2 splice enh)
Cc1cc(NC(=S)NC(=O)C2CC2)ccc1Br	FLuc modulator 23.9µM, ELG1 repair inh inconclusive (no result: SMN2 splice enh)
Cc1cn2c(=O)cc(COC(=O)c3cccc(NC(=O)C(C)Oc4ccccc4)c3)nc2s1 (centres undefined)	none (no result: SMN2 splice enh, Rab9 prom act, ELG1 genotox, NPC1 promoter act, ELG1 repair inh)
COc1cccc(Cn2c(=O)c(CCc3ccccc3)nc3cnc(OC)nc32)c1	none (no result: Rab9 prom act, ELG1 genotox, FLuc modulator, NPC1 promoter act, ELG1 repair inh)
NC(=O)c1c(NC(=O)c2ccc(F)cc2)sc2c1CCC2	Rab9 prom act 1.8µM, ELG1 genotox inconclusive, FLuc modulator 4.3µM, NPC1 promoter act 1.8µM, ELG1 repair inh inconclusive (no result: SMN2 splice enh)
